Screen size: about 52,000 compounds; about 1,700 (3.3%) were called active. This is one part of a sample in which actives are shown more often than they occur. Unmarked numbers belong to inactive results. No stated cut-off is given here; in the data, active means survival mostly below about 52% (no sharp cut-off); inactive means mostly above about 56%.
Test system: Wild type
Experiment: growth inhibition of S. aureus wild type versus tarO mutant, primary screen, teichoic acid synthesis inhibitors, RN4220, OD600 (AID 463173)
Conditions: S. aureus RN4220 wild type/DeltatarO growth, OD600, 18 h, stronger effect = lower value, screened at 18.75 µg/mL (by protocol)

SMILES | survival
COC(=O)c1ccccc1NC(=O)CSc1nc(-c2ccccc2)cc(C(F)(F)F)n1 | 19% (active)
CCc1nn2c(=O)cc(COC(=O)C(CC)c3ccccc3)nc2s1 (centres undefined) | 73%
COc1ccc(-n2c(SCC(=O)N3CCC(C)CC3)nc3c([nH]c4ccccc43)c2=O)cc1 | 79%
CCc1ccccc1NC(=O)CN1CCC(NC(=O)NC2CCCCC2)CC1 | 102%
COc1cc2ccccc2cc1C(=O)Nc1cccc(-c2nc3cc(C)c(C)cc3o2)c1 | 58%
Cc1oc(C(C)(C)C)cc1C(=O)NC(Cc1ccccc1)C(=O)O (centres undefined) | 98%
CCOC(=O)c1cnc2nc(NCc3cccc(Br)c3)[nH]n2c1=O | 98%
COc1ccccc1C(=O)Nc1c(C(=O)c2ccccc2)oc2ccccc12 | -3% (active)
Cc1cc(C)cc(N(CC(=O)Nc2c(C)cc(C)cc2C)S(=O)(=O)c2c(C)nn(C)c2C)c1 | -6% (active)
CCOc1ccc(NS(=O)(=O)c2ccc3[nH]cc(C(=O)NC4CCCC4)c(=O)c3c2)cc1 | 55%
COc1ccccc1N1CCN(CC(O)COc2ccc(Cl)c(C)c2)CC1 (centres undefined) | 66%
Cc1cc2nc(N(Cc3cccnc3)C(=O)c3ccc(Cl)s3)sc2cc1C | 0% (active)
CCOC(=O)c1c(C(=O)CSc2ncc(-c3ccc(F)cc3)n2Cc2ccco2)sc2c1CCCC2 | 116%
COc1ccc(NC(=O)CSc2nc3ccccc3nc2N2CCCCC2)cc1 | 7% (active)
CCCN(CCC)CC(O)Cn1cc(/C=C/C(=O)c2ccc(Br)cc2)c2ccccc21 (centres undefined) | 85%
CCCCOc1ccc(CN2C(=O)C(=O)c3cc(Br)cc(C)c32)cc1OC | 59%
Cc1c(-c2cccc(NC(=O)Nc3ccccc3)c2)nc2ncccn12 | 64%
CCOCCc1nn2c(=O)cc(COC(=O)c3ccc(NC(=O)C(C)(C)C)cc3)nc2s1 | 77%
COc1ccc(N2CC3=C(C2=O)C(c2ccc(Br)cc2)NC(=O)N3C)cc1 (centres undefined) | 156%
Oc1ccccc1-c1nc(-c2cccs2)c(-c2cccs2)[nH]1 | -11% (active)
CCOCCn1ccc2c(OCC(=O)Nc3cccc([N+](=O)[O-])c3)cccc2c1=O | 128%
Cc1cccc(C)c1-n1ncc(C(=O)NCCCN2CCCCC2)c1C1CCN(C(=O)OC(C)(C)C)CC1 | 85%
COC(=O)c1c(C)oc2ccc(N(C(=O)c3ccncc3)S(=O)(=O)c3cc(C)c(C)cc3C)cc12 | 77%
COc1ccc(OC)c(CNc2ncc(-c3ccc(Cl)cc3)n2C)c1 | 34%

SMILES | survival
Cc1ccc(NC(=O)CCNS(=O)(=O)c2ccc3c(c2)CCCC(=O)N3)cc1 | 73%
CCC1CCCCN1C(=O)c1ccc2c(c1)N(Cc1cccc(Cl)c1)C(=O)c1ccccc1S2(=O)=O (centres undefined) | 73%
Cc1ccc2oc(=O)n(CCNC(=O)Nc3ccc(C)c(F)c3)c2c1 | 108%
COC(=O)c1ccn(-c2nc(-c3ccc(Cl)cc3)cc(C(F)(F)F)n2)n1 | 9% (active)
Cc1cc(N2CCC(C)CC2)nc2ccc(NC(=O)/C=C/c3cccc(Cl)c3)cc12 | 69%
Cn1c(C(=O)NCc2ccc(Cl)cc2)cc2c(=O)n(C)c3ccccc3c21 | 120%
O=C(Nc1ccc2nc3n(c(=O)c2c1)CCCCC3)C(=O)Nc1ccccc1F | 69%
CCOc1ccc(CCNC(c2cccc(Cl)c2)c2nnc(-c3ccccc3)o2)cc1OCC (centres undefined) | 89%
CCOc1ccc(C(=O)NCc2ccc3c(c2)CCN3C(=O)c2ccccc2)cc1 | -4% (active)
Cn1c(C=Nc2ccc(Cl)cc2)nc2ccccc21 | 111%
COc1cccc(-c2cc(C(F)(F)F)nc(NCCc3ccccc3)n2)c1 | -7% (active)
O=C(CSc1nc(=O)n(Cc2ccco2)c2c1CCC2)Nc1cccc(F)c1 | 72%
CCN1CCc2c(sc(NC(=O)CSc3ccccc3)c2-c2nc3ccccc3s2)C1 | -6% (active)
Cc1ccc(NS(=O)(=O)c2ccc3c(c2)NC(=O)C(C)C(=O)N3)cc1F (centres undefined) | 86%
CCOC(=O)c1sc2sc(C(=O)OCC)c(CN(CC)CC)c2c1CN(CC)CC | 94%
Cc1ccc(S(=O)(=O)c2nc(-c3cccs3)oc2N2CCC(C)CC2)cc1 | -10% (active)
Cc1cccc(CCn2c(=O)c3ccccc3n(Cc3cccc(F)c3)c2=O)c1 | 82%
COCc1nc2ccccc2n1CCOc1cccc(C)c1 | 53%
COc1cc(OC)c(NC(=O)Nc2cccc(OCc3cc(=O)n4ccccc4n3)c2)cc1Cl | 87%
CCOC(=O)c1c(NC(=O)C(C)Oc2ccccc2F)sc(C(C)=O)c1C (centres undefined) | 65%
Cc1ccc(S(=O)(=O)C2(C(=O)Nc3ccc(Cl)c(C(F)(F)F)c3)CC2)cc1 | 41% (active)
Cc1ccc(C)c(N2CCN(c3nc4ccc(C)cc4nc3-n3nc(C)cc3C)CC2)c1 | 86%
CCC(C)NC(=O)Cn1c(=O)n(CC2CCC(C(=O)NC)CC2)c(=O)c2sccc21 (centres undefined) | 70%
CCOc1ccc(C(=O)c2cn(CC(=O)Nc3cc(OC)ccc3OC)c3cc(OC)c(OC)cc3c2=O)cc1 | 68%

SMILES | survival
CCCCC(=O)OC1=C(C(=O)c2ccccc2)N(C)S(=O)(=O)c2ccccc21 | 108%
CCc1cccc2c(-c3ccccc3)nc(SCC(=O)Nc3ccccc3)nc12 | 88%
COc1cccc(NC(=O)c2cnc(SCC(=O)N3CCCc4ccccc43)n(C)c2=O)c1 | 54%
NC(=Nc1ccccc1)SC1CC(=O)N(c2ccccc2)C1=O (centres undefined) | 113%
CCCC(=O)N1CCN(c2nc3c(OC)ccc(C)c3s2)CC1 | 14% (active)
O=C(c1ccco1)c1cn(CCOc2ccc(Cl)cc2)c2ccccc12 | 68%
Cc1nn(C(=O)c2ccccc2F)c(C)c1S(=O)(=O)N1CCCCCC1 | 70%
CCN(CC)S(=O)(=O)c1ccc(C(=O)NCCSc2c(-c3ccc(OC)cc3)[nH]c3ccccc23)cc1 | 124%
O=C(c1cccs1)N1CCCn2c1nc1ccccc12 | 106%
Cc1ccc2onc(CC(=O)Nc3cccc(C(F)(F)F)c3)c2c1 | 92%
CCOc1ccc(Cn2c(-c3ccc(OCC)c(OC)c3)nc3ccccc32)cc1OC | 94%
CC(C)(C)c1ccc(C(=O)NCC(c2ccco2)S(=O)(=O)c2ccc(F)cc2)cc1 (centres undefined) | 131%
Cc1ccc(C)c(Nc2cc(C(=O)NCCCN(C)C3CCCCC3)c3ccccc3n2)c1 | 99%
COc1ccccc1CN1CCNC(=O)C1=O | 77%
Cc1nc2c(C(=O)NCCc3ccc(Cl)cc3)cnn2c(C)c1Cc1c(F)cccc1Cl | 59%
O=C(Nc1ccc(OC(F)(F)F)cc1)c1cc(-c2ccc(Cl)cc2)on1 | 105%
CCCOc1ccc(NC(=O)CC2C(=O)N(c3ccc(F)cc3)C(=O)N2CC(C)C)cc1 (centres undefined) | 75%
CCCn1c2ccccc2c2cnn(CC(=O)NCCc3ccc(S(N)(=O)=O)cc3)c(=O)c21 | 134%
CCc1ccc(CNC(=O)c2cc3c(=O)n(Cc4cccs4)ccc3nc2C)cc1 | 0% (active)
COc1cc(OC)cc(C(=O)Nc2cccc(-c3cn4ccsc4n3)c2)c1 | 1% (active)
COc1ccc(NC(=O)CSc2nnc(NC(=O)NC3CCCCC3)s2)cc1OC | 65%
O=C(NC1CCCCC1)C(c1ccco1)N(C(=O)C1COc2ccccc2O1)c1cccc(F)c1 (centres undefined) | 132%
Cc1cccc(CN2CCC(CNC(=O)c3c(C)oc4ncnc(N5CCCCC5)c34)CC2)c1 | 98%
Cc1ccc(CS(=O)(=O)c2ncc(Cl)c(C(=O)Nc3nc4ccc(C)cc4s3)n2)cc1 | 26%

SMILES | survival
Cc1ccc(-c2cnc(NCc3ccc(C(F)(F)F)cc3)n2C)cc1 | -13% (active)
Cc1ccc(C)c(N2CCN(c3nc4ccccc4c4nc(-c5cccnc5)nn34)CC2)c1 | 82%
CCOC(=O)c1c(NC(=O)c2ccc(S(=O)(=O)N(CC)CC)cc2)sc2c1CCCCC2 | 80%
Cc1cc(NNC(=O)c2ccccc2)nc(NNC(=O)c2ccccc2)n1 | 103%
COC(=O)c1ccc(NC(=O)CSc2nc(=O)n(Cc3ccco3)c3c2CCC3)cc1 | 126%
COc1ccccc1CNC(=O)c1ccc2c(c1)N(Cc1cccc(C)c1)C(=O)c1ccccc1S2(=O)=O | 90%
CN(C)S(=O)(=O)c1ccc(S(=O)(=O)N2CCC(c3nc4c(nnn4Cc4cccc(F)c4)c(=O)[nH]3)CC2)cc1 | 113%
Cc1cc2ncn(CCC(=O)Nc3ccccc3F)c2cc1C | 105%
CCOc1ccc(-c2cnc(NCc3ccc(C(F)(F)F)cc3)n2C)cc1 | -12% (active)
CC(C)c1ccc2oc(-c3cc(NC(=O)c4cccnc4)ccc3Cl)nc2c1 | 1% (active)
COc1ccc(NC(c2nnc(-c3ccccc3)o2)c2ccccc2F)cc1Cl (centres undefined) | 65%
Cc1ccc(Cl)cc1N1CCN(C(=O)C2CCN(S(=O)(=O)c3ccc4c(c3)oc(=O)n4C)CC2)CC1 | 66%
Cc1ccc(CNC(=O)CSc2n[nH]c(-c3ccc(F)cc3)n2)cc1 | 124%
O=C(COc1ccccc1F)Nc1ccccc1OCc1cc(=O)n2ccccc2n1 | 79%
CCOc1ccc(NC(=O)Cn2c(=O)cc(C)c3c(C)nn(-c4ccc(CC)cc4)c32)cc1 | 127%
CCCc1ccc(OC(C)c2nc(-c3ccc(-n4cccc4)cc3)no2)cc1 (centres undefined) | 56%
CCN1CCN(CCCNC(=O)c2cc3c(s2)-c2ccccc2OC3)CC1 | 84%
CCOc1cc(C(=O)N2CCC(c3ccncc3)CC2)cc(OCC)c1OCC | -1% (active)
O=C(N/N=C1/SCC(=O)N1Cc1ccco1)c1ccccc1F | 97%
CCOCCc1nnc(NC(=O)C(=O)c2cc(C)n(-c3ccc(C)cc3C)c2C)s1 | 85%
CCOc1ccc(NC(=O)NCCN2CCN(c3cc(Cl)ccc3C)CC2)cc1 | 53%
CCOc1ccc(-c2nc3c(c(SCC(=O)N4CCCCC4)n2)Cc2cccc(OC)c2O3)cc1 | 75%
